The list is not random: actives were taken first. Their share in the collection is about 3.1%.
uPA generation = inhibitors of cell surface uPA generation. cell surface uPA generation assay, qHTS. Potency, µM (highest dose often 38.3 µM), for the others: at the top dose activity change, negative = inhibition, most hits filed as inhibitors. 0.31% of 330,000 active. AID 540303; active = well fitted inhibition curve with a large enough effect; inconclusive = small, poorly fitted or top-dose-only effect; inactive = no such curve, though single readings can be large or run the other way; tested in mouse RAW 264.7 cells; note: potency is the fitted concentration of half-maximal effect; % is set by controls: 0 for no effect and ±100 for the full control effect; nearly all actives have a fitted effect of over 55% in size
VDR inhibitor = vitamin D3 receptor (human) inhibition; VDR-SRC2-3 peptide fluorescence polarization, 2 h; Potency, µM, inactives show max response, negative = inhibition, actives largely listed as inhibitors; 0.93% of 400,000 active; AID 504847; note: potency is the fitted concentration of half-maximal effect; % is set by controls: 0 for no effect and ±100 for the full control effect
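Signal is fluorescence polarization, reporting how far test compounds block the interaction of VDR with the SRC2-3 coregulator peptide after a 2 h room-temperature incubation.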
TSG101-PTAP inh = blocks PTAP/TSG101 interaction to inhibit HIV-1 budding; 340,000 tested, under 10 active; Potency, µM (titrated, usually from 115 µM), without a hit: at the highest dose activity change, negative = inhibition, usual class: inhibitors; Q99816; AID 493005; Fluorescence polarization, FITC-PTAP peptide / Tsg101 binding; active = well fitted inhibition curve with a large enough effect in the main read-out, with a control signal flat, not every such curve was filed as active; inconclusive = small, poorly fitted or top-dose-only effect, or effect the other way, or a change in a side signal; inactive = no such curve, though single readings can be large or run the other way; note: potency is the fitted concentration of half-maximal effect; % of control where 0% means no effect
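Fluorescence polarization binding of Tsg101 binding domain (10 uM final) to FITC-labeled PTAP peptide (50 nM final) in HEPES pH 7.5 buffer with NaCl, Tween 20, EDTA, TCEP. Compounds added before peptide; binding 20 min at RT.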
TSHR antag = human thyrotropin receptor antagonism; AID 504810; TSHR-expressing cells, TSH-stimulated cAMP HTRF, 2 h; active compounds read low; 0.2% of 330,000 active; P16473; activity change, negative = inhibition, % at 11.5 µM;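 active = activity change below a set negative limit, meaning inhibition stronger than a set level, cut at about -70% in these data; inconclusive = activity change between two set negative limits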; note: % is set by controls: 0 for no effect and ±100 for the full control effect
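Antagonism was scored as loss of TSH-driven cAMP in TSHR cells, stimulated with 4nM TSH (EC80) for 2 hours at 37 deg C and detected by homogeneous HTRF competition immunoassay.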
PLK1 PBD block = blocks phosphopeptide binding to human PLK1 polo-box domain; P53350; Plk1 PBD binding of FITC phosphopeptide, fluorescence polarization; Potency, µM, for inactives: max response, negative = inhibition, most hits filed as inhibitors; 2.8% of 360,000 active; AID 720504; note: potency is the fitted concentration of half-maximal effect; series mostly up to about 57 µM; % is set by controls: 0 for no effect and ±100 for the full control effect; nearly all actives have a fitted effect of over 65% in size
Target sequence (P53350 whole entry, looked up, the tested form may be a part): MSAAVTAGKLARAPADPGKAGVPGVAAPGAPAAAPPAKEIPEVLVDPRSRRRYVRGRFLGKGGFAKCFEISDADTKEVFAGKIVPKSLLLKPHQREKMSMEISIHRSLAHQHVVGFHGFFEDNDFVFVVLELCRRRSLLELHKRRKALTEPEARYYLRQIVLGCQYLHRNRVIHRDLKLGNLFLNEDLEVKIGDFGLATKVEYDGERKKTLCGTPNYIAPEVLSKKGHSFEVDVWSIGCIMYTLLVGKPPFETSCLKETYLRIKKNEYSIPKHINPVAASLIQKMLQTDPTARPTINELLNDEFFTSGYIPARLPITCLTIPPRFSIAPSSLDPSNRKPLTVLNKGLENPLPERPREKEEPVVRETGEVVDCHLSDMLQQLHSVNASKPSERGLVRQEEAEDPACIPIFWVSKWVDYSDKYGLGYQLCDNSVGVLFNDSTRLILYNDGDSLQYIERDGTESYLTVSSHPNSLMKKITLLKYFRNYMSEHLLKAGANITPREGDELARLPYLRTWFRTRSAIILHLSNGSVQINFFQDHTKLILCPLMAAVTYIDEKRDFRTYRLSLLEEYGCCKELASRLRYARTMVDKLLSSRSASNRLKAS
Active calls of the source: *; ? = inconclusive; . = no result shown. Unless noted, calls come from the whole dose curve; as a rule, active = well fitted curve in the direction sought with a large enough effect; inconclusive = small, poorly fitted or top-dose-only effect, or another doubt; inactive = no such curve, though single readings can be large; an effect the other way counts as inactive or inconclusive.

SMILES	uPA generation	VDR inhibitor	TSG101-PTAP inh	TSHR antag	PLK1 PBD block
CCOc1ccc(/C=C/C(=O)c2ccccc2)cc1	-16%	?	-6%	-8	-5%
Cc1cc(OCc2ccc(C(=O)n3cccn3)o2)ccc1Cl	0%	-8%	-1%	10	24µM*
Cc1ccccc1S(=O)(=O)Cc1ccc(C(=O)NCc2ccco2)o1	-4%	?	-3%	-18	24µM*
O=C(c1cc(-c2ccc(Cl)cc2)on1)N1CCCCCC1	.	?	-2%	-15	27µM*
CC(=O)Nc1ccc(S(=O)(=O)NNc2ccc([N+](=O)[O-])cc2)cc1	?	89µM*	-2%	-9	?
CN(C)c1ccc(/C=C(\NC(=O)c2ccccc2)C(=O)NCCCn2ccnc2)cc1	3%	13%	-7%	-11	-10%
COc1cccc(N2CCN(C(=O)CN3CCSc4ccccc43)CC2)c1	.	8%	.	.	.
CC(C)CCN1C(=O)c2ccc(C(=O)Nc3ccccc3C(=O)O)cc2C1=O	1%	-16%	-5%	-23	-23%
O=C(COC(=O)c1ccc2ccccc2c1O)NCC(F)(F)F	-4%	-26%	0%	-4	27µM*
CCOC(=O)c1c(CN(C)C)n(C)c2c(O)c(N=NC(N)=O)c3ccc(Br)cc3c12	5%	?	-1%	10	21µM*
COc1ccccc1NC(=O)C(Sc1ccccc1)c1ccccc1 (centres undefined)	0%	17%	-1%	17	4%
COc1cc([N+](=O)[O-])ccc1N=Nc1c(N)[nH]n(-c2ccccc2)c1=O	-1%	-19%	-1%	-4	30µM*
O=S(=O)(NN1CCOCC1)c1ccc(Br)cc1	1%	?	-2%	1	7.5µM*
COc1ccc(NC(=S)NNc2ccc([N+](=O)[O-])cc2S(=O)(=O)Nc2ccc(C)cc2C)cc1	-10%	45µM*	-2%	-8	27µM*
COc1ccc2c3c(ccc2c1)C(=O)/C(=C/O)CC3	3%	-29%	-3%	.	4.2µM*
O=C(O)COc1ccc2c(c1)O/C(=C\c1ccco1)C2=O	-1%	-1%	-6%	-8	24µM*
CN(CCO)c1ccc2c(c1)OC[C@H](Cc1ccccc1)NS2(=O)=O	.	.	.	.	-2%
CC(=O)/C(=C/c1ccccc1)C(=O)Nc1ccccc1C	2.8µM*	22µM*	-7%	-3	-21%
CSc1ccc(CCNC(=O)c2ccc3c(Cl)c4c(nc3c2)CCCC4)cc1	.	-4%	.	.	.
O=C(/C=C/c1ccc(OC2CSC2)cc1)c1ccccc1	4%	?	-5%	6	27µM*
O=C(CCNC(=O)c1ccco1)Nc1ccc(Cl)cc1	-1%	-15%	2%	-1	30µM*
Oc1ccc(C(=S)N2CCCCC2)cc1	1%	-13%	2%	5	19µM*
COc1cc(C(=O)NCC(c2cccs2)N2CCOCC2)ccc1OCc1ccccc1 (centres undefined)	.	.	.	.	-11%
O=C(NC1(Cc2ccccc2)CCN(CCc2cccs2)C1=O)c1ccccc1 (centres undefined)	14%	-6%	-4%	-9	0%
COc1ccc(C(=O)N2CCC3(CCN(C)CC3)CC2)cc1	.	9%	.	.	.
O=C1CNC(=O)/C1=C\c1ccc(O)cc1	2%	-14%	1%	7	-19%
CC(=O)NN1C(=O)/C(=C/c2ccc(Br)o2)SC1=S	-7%	-2%	-9%	11	11µM*
COc1cc(N/N=C/c2ccc(N(C)C)cc2)ncn1	3.5µM*	-7%	-7%	-8	3%
COc1ccc(C(=O)Nc2ccc(-c3nc4ccccc4s3)c(Cl)c2)cc1Cl	.	6%	.	.	.
Cc1ccc(/C(N)=N/OC(=O)CSc2ccccc2)cc1	6%	-7%	1%	-10	-10%

Assay outcomes (PubChem BioAssay)
